# Compound activity: PubChem BioAssay, several laboratories
# ROMK mod – modulates human ROMK potassium channel activity. P48048. B-score at 10 µM. Tet-inducible ROMK, thallium flux fluorescence; actives lie on both sides. AID 1918. actives 2% (n = 130,000);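 active means signal ratio slope over the read window, or its plate-corrected B-score, at least 3 SD from the plate mean, either direction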;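 further: B-score of the F/F0 ratio slope over 7 to 12 s after thallium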
# WT yeast gro inh – growth inhibition of WT yeast, mitochondrial fusion screen. inhibition, % at 10 µM. actives 2.1% (n = 190,000). AID 1362. mitochondrial fusion phenotypic screen, WT strain; in the data active means inhibition above about 58%; tested in S. cerevisiae
# PERK inh – inhibitors of human PERK kinase. actives 0.17% (n = 220,000). inhibition, % at 5.6 µM. CHO PERK-DD fusion, SEAP luminescence translation reporter. Q9NZJ5;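 active means inhibition above the mean inhibition of all tested compounds plus 3 SD, set separately per screening campaign, cut at about 2.9% in these data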;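 further: PERK kinase domain activated by AP20187 dimerizer at 100 nM; 0% = DMSO with dimerizer and 100% = rapamycin at 8.4 µM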
# Target sequence (Q9NZJ5 whole entry, looked up, the tested form may be a part): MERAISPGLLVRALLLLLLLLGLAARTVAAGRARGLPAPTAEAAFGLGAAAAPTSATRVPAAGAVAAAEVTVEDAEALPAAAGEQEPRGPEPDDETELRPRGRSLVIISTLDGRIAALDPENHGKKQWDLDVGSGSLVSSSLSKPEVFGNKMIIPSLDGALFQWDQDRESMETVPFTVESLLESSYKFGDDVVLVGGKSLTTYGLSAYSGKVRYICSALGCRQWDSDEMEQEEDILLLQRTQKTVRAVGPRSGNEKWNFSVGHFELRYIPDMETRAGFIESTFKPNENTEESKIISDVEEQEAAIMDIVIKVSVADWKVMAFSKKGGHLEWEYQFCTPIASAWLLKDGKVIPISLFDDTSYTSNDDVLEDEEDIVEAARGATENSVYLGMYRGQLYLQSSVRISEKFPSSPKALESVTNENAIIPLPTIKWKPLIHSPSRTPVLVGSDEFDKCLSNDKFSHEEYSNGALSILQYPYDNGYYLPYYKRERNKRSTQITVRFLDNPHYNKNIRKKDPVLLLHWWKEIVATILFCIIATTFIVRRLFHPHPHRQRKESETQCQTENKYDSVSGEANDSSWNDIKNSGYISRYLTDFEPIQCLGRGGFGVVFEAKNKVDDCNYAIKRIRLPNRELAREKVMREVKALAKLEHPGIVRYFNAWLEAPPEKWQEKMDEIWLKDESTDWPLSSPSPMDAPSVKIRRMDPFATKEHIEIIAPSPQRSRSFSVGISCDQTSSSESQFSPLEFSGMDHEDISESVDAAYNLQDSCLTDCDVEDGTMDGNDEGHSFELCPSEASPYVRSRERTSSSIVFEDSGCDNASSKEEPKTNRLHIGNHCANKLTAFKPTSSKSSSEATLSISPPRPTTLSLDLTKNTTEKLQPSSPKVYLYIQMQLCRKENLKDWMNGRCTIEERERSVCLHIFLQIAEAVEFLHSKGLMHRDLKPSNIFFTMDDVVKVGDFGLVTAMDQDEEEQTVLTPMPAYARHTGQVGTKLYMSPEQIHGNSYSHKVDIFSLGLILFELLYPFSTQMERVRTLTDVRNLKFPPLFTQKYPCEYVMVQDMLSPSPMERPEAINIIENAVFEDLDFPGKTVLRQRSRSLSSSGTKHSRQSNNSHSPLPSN
# Arbovirus inh – arbovirus infection inhibition. arbovirus infection cell-based antiviral screen. actives 0.37% (n = 200,000). inhibition, % at 10 µM; in the data active means inhibition above about 30%
# ROMK hit retest – retested hit modulating human ROMK potassium channel | shares compounds with ROMK mod | ROMK thallium flux, fluorescence ratio; hits give low values | normalized thallium flux (F/F0 slope) at 10 µM | actives 54% (n = 3,000) | AID 1917;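 active means Flux at 10 µM at least 3 SD below or above vehicle control mean in one or both replicates; inconclusive means no clear call, values can overlap the other calls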
# Active calls of the source: *; ? = inconclusive; · = no result shown. Hits are enriched below; roughly 3.3% of the tested compounds scored in any of these assays.
SMILES,ROMK mod,WT yeast gro inh,PERK inh,Arbovirus inh,ROMK hit retest
CCOC(=O)NCc1ccc(S(=O)(=O)Nc2c(C)cccc2C)cc1,-0.51,·,-1,-7,·
CCOC(=O)c1c(C)n(C)c2ccc(OC)c(NC(=O)CN3CCN(Cc4ccccc4)CC3)c12,-3.2*,7,-1,3,0.068*
CCn1c(SCC(=O)Nc2nc3ccc(OC)cc3s2)nc2c1c(=O)n(C)c(=O)n2C,·,29,0,-2,?
CC1(C)CC(NC(=S)NCc2ccc3c(c2)OCO3)CC(C)(C)N1,0.0059,1,1,5,·
Cc1nc2c(C(=O)NCCc3ccccc3)c[nH]n2c(=O)c1Cl,·,12,1,10,·
CC(C)=CCCC(C)N(C=O)C(C)CCC=C(C)C (stereo not drawn),·,·,1,·,·
Cc1ccc(C)c2[nH]c(=O)c(CN(CC3CCCO3)C(=S)NCc3ccco3)cc12 (stereo not drawn),-3.5*,·,-2,·,?
Cc1cc(C)c2nc(Nc3nc(-c4ccccc4)cc(=O)[nH]3)nc(C)c2c1,·,·,-1,·,·
Cc1cc(N2CCOCC2)ccc1/C=C1\NC(=O)N(CC(=O)Nc2ccccc2C)C1=O,0.75*,-4,0,2,?
NC(=O)COC(=O)c1ccccc1Nc1ccc(SC(F)F)cc1,·,41,1,27,·
CCn1cc(C(=O)OCC(=O)OC2CC(C)CCC2C(C)C)c(=O)c2ccc(C)nc21 (stereo not drawn),2.7*,70*,0,4,0.064*
CN1\C(=C/C=C/C=C/C=[N+](C)C)C(C)(C)c2ccccc21,-3.6*,92*,0,-8,0.051*
CCc1c(C)nc(N)n2c(SCC(=O)N3CCCC(C)C3)nnc12 (stereo not drawn),·,-2,-1,6,·
CCn1c(=O)c(=O)[nH]c2cc(C(=O)NC3CCCc4ccccc43)ccc21 (stereo not drawn),3.2*,-6,0,-13,0.083
CC1=CC(C)(C)N=C(Nc2nc(C)c3cc(C)cc(C)c3n2)N1,-3.9*,13,-1,-41,0.049*
CCc1nc(C)cn1S(=O)(=O)c1cc(C)c(OC)c(C)c1C,·,4,-1,12,·
O=C(N1CCOCC1)N1CCN(S(=O)(=O)N2CCOCC2)CC1,·,-9,1,1,·
CCC(C)N1C(=O)CCC1C(=O)O (stereo not drawn),-8.2*,-5,0,4,0.08
CC(=O)c1c(C)[nH]c(C(=O)Nc2nc(-c3ccc(-c4ccccc4)cc3)cs2)c1C,0.35,12,-1,5,·
CCOC(=O)c1c(/N=C/c2ccc(C)cc2O)sc2c1CCC2,-2.4*,-14,2,-3,0.039*
CCCC1(C(=O)O)NC(c2cccc(OC)c2O)C2C(=O)N(c3ccccc3)C(=O)C21 (stereo not drawn),·,10,0,6,·
Cc1cc([N+](=O)[O-])nn1CCCC(=O)N1CCN(c2ccccc2)CC1,0.0069,7,-1,9,·
CC(=O)n1cc(N(C(=O)CCl)c2ccc([N+](=O)[O-])cc2)c2ccccc21,·,·,0,·,·
Cc1ccc(C(=O)N2CC(C)OC(C)C2)cc1[N+](=O)[O-] (stereo not drawn),0.37,-14,1,3,·
O=C(CCCCCNC(=S)Nc1ccc(Cl)cc1)C[N+](=O)[O-],0.61,9,1,-16,·
SMILES,ROMK mod,WT yeast gro inh,PERK inh,Arbovirus inh,ROMK hit retest
NC(=O)C1CCN(c2ncnc3c2c(-c2ccccc2)cn3-c2ccccc2)CC1,·,3,0,-3,0.063*
Cc1ccc(CN(C(=O)c2cc3ccccc3oc2=O)C2CCS(=O)(=O)C2)cc1 (stereo not drawn),·,-3,0,1,·
COc1ccc(OC)c(CNC(=O)CCCc2cn(C)c3ccccc23)c1,1.3*,-6,0,5,?
NC(=O)Cc1ccc(Nc2nnc(-c3ccccc3)c3ccccc23)cc1,·,-7,1,-3,·
CCCC(=O)OCCNc1cc(Sc2nccn2C)c2nonc2c1[N+](=O)[O-],-4.7*,15,1,-38,0.051*
O=C1N(Cc2cccc(Cl)c2)C[C@@H]2C[C@@H](c3cccn3-c3cccnc3)N3CCC[C@@]123,-2.7*,8,0,12,0.061*
CCOC(=O)C(NC(=O)c1ccccc1)(OCc1ccc(F)cc1)C(F)(F)F (stereo not drawn),·,23,-1,2,·
CCOC(=O)c1ccc(N2C(=O)c3n[nH]c(C)c3C2c2ccc(OC)c(OC)c2)cc1 (stereo not drawn),·,-53,-1,-4,0.087
O=C(COc1ccc(Br)cc1CO)Nc1ccccc1,·,-16,0,2,·
O=c1oc2ccccc2cc1-c1nc(-c2cccs2)cs1,-4.5*,25,0,-1,0.018*
COc1ccc(-c2ccc(/C=C(\NC(=O)c3ccccc3)C(=O)N3CCOCC3)o2)cc1,-0.53,-1,0,-6,·
C=CCOc1ccc(Br)cc1CNC(C)(C)C,0.5,-6,1,19,0.072
CC(=O)NC12CC3CC(C1)CC(C(=O)OCC(=O)Nc1ncc(Cl)cc1Cl)(C3)C2,-4*,-1,0,1,0.072
Cc1ccc(NC(=O)c2ccccc2O)cc1,·,56,0,11,0.065*
COc1cc(CN2CCNC(=O)C2CC(=O)N2CCc3ccccc3C2)cc(OC)c1 (stereo not drawn),-0.0025,4,0,3,·
CCOC(=O)c1c(NC(=O)C2CC(Cl)=CCC2C(=O)O)sc2c1CC(C)(C)OC2 (stereo not drawn),-0.37,-28,1,3,·
O=c1[nH]c2ccc(S(=O)(=O)NCCO)cc2[nH]1,1.5*,0,1,4,0.075
Cc1nnc(NC(=O)C2CCCN2S(=O)(=O)c2ccc(Cl)cc2)s1 (stereo not drawn),0.96,1,0,6,·
Cc1sc2ncn3c(C)nnc3c2c1C,·,-6,2,3,0.081
Clc1ccccc1-c1nnc(CNC2CC2)o1,0.51,0,-1,1,·
CCn1c(O)c(N=NC(=O)c2ccc(CSc3nncn3C)cc2)c2ccccc21,-3.4*,-12,-1,-6,0.072
O=C(COc1nsnc1N1CCOCC1)N/N=C/c1ccccc1O,-0.4,-12,2,-7,·
CC(C)CCNC(=O)C(CC(C)C)N(Cc1ccc2c(c1)OCO2)C(=O)c1snc(C(N)=O)c1N (stereo not drawn),·,11,0,-12,?
Cc1nc2c(sc3nc4c(cc32)COC(C)(C)C4)c(=O)n1CC(=O)NCc1ccco1,4.1*,-3,-1,-13,0.09
C/C(=N/NC(=O)COc1cc(C)ccc1C(C)C)C(=O)O,1.1,11,0,-12,·
SMILES,ROMK mod,WT yeast gro inh,PERK inh,Arbovirus inh,ROMK hit retest
S=c1[nH]nc(COc2ccccc2)n1/N=C/c1ccncc1,·,1,1,5,·
CN(C(=O)CC(=O)Nc1ccc(Cl)c(Cl)c1)c1ccccc1,-0.041,-3,-1,-3,·
OCC1(C2=NOC(O)(C(F)(F)F)C2)CCCCC1 (stereo not drawn),1.3,9,1,13,·
O=C(NC(=S)Nc1ccc(S(=O)(=O)N2CCCCC2)cc1)c1cccs1,1.9,26,0,4,·
CCOc1cc(/C=C(\C#N)C(N)=O)ccc1OS(=O)(=O)c1ccccc1,-5*,-9,0,-1,0.033*
Cc1ccc2cc3c(N)c(C(=O)N4CC(=O)Nc5ccccc54)sc3nc2c1,·,2,0,-18,0.046*
